The subject of assay [1] is PRMT1 (protein arginine N-methyltransferase 1). The assay is described as follows: PRMT1 binders on small-molecule microarrays, primary screen, biochemical, small-molecule microarray, 635 nm fluorescence (AID 1088).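 Note: binding of Prmt1 protein to compounds spotted on small-molecule microarray slides.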 The note with it: small-molecule microarray binding, higher = more signal.
Assay [2] is described as follows: yeast growth modulation, basal conditions, primary screen, YJM789 clinical isolate, OD600, 24 h (AID 1089).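 Note: growth of clinical yeast isolate S. cerevisiae YJM 789 seeded 1000 cells per well; test concentration not given here.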 The note with it: S. cerevisiae YJM789 growth, higher = more signal, called active from +8 up or from −8 down.
A short description of assay [3]: fission yeast growth modulation, primary screen, strain 972, OD600, 24 h, no modulator (AID 1090).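 Note: basal condition with compound alone and no growth modifier present; test concentration not given here.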 As to conditions: S. pombe 972 growth, higher = more signal, called active from +8 up or from −8 down.
A short description of assay [4]: S. cerevisiae growth modulation with rapamycin, primary screen, strain BY4716, OD600, 96 h (AID 1091). Note: test concentration not given here. As to conditions: higher = more signal, called active from +8 up or from −8 down.
In assay [5] the target is Torsin-1A-interacting protein 2 (Homo sapiens) (UniProt Q8NFQ8). Nature of the assay: LULL1 binders on small-molecule microarray, primary screen, cell lysate, human LULL1 lysate, 635/667 nm fluorescence (AID 1092).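 Note: probe is lysate of COS7 cells overexpressing human LULL1; score merges per-feature 667 nm fluorescence with signal-to-noise.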 The note with it: hLULL1 lysate binding, 635 nm fluorescence, higher = more signal.
Torsin-1A-interacting protein 2 (Homo sapiens), sequence (Q8NFQ8 whole entry, looked up): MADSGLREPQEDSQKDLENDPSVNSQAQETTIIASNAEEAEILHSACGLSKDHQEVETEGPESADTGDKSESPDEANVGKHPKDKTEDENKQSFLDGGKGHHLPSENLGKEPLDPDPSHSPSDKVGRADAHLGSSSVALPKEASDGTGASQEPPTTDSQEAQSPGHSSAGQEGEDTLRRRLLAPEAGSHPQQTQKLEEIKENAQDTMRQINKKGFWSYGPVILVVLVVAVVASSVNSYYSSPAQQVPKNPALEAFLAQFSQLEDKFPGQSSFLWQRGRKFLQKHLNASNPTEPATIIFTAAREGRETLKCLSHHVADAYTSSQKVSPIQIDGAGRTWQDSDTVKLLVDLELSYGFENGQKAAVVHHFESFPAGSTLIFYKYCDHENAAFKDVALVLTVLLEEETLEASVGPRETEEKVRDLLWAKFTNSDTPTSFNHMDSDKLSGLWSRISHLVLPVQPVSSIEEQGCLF
The nature of assay [6]: E. coli growth modulation, two-sided OD650, primary screen, E. coli filamentation project, strain DRC41, 24 h (AID 1093).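 Note: MC1000 strain lacking acrAB efflux and sulA so SOS filamentation is blocked; test concentration not given here.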 As to conditions: OD650, 24 h, higher = more signal, called active from +8 up or from −8 down.
The nature of assay [7]: small-molecule microarray binders of probe aLefty2, primary screen, biochemical, biotinylated probe, 635/667 nm fluorescence (AID 1094).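 Note: score merges spot fluorescence near 667 nm with spot signal-to-noise ratio.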 The note with it: higher = more signal.
Assay [8] deals with Noggin (protein binding on small-molecule microarray). The assay is described as follows: Noggin binders on small-molecule microarray, primary screen, biochemical, 635/667 nm fluorescence (AID 1095).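 Note: score merges 667 nm feature fluorescence with signal to noise over triplicate slides.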 As to conditions: 635 nm fluorescence, higher = more signal.
In assay [9] the target is Neurogenic locus notch homolog protein 3 (Homo sapiens) (UniProt Q9UM47). The assay is described as follows: NOTCH3 binders on small-molecule microarray, primary screen, biochemical, 635/667 nm fluorescence (AID 1096). As to conditions: NOTCH3 binding, 635 nm fluorescence, higher = more signal.
Neurogenic locus notch homolog protein 3 (Homo sapiens), sequence (Q9UM47 whole entry, looked up): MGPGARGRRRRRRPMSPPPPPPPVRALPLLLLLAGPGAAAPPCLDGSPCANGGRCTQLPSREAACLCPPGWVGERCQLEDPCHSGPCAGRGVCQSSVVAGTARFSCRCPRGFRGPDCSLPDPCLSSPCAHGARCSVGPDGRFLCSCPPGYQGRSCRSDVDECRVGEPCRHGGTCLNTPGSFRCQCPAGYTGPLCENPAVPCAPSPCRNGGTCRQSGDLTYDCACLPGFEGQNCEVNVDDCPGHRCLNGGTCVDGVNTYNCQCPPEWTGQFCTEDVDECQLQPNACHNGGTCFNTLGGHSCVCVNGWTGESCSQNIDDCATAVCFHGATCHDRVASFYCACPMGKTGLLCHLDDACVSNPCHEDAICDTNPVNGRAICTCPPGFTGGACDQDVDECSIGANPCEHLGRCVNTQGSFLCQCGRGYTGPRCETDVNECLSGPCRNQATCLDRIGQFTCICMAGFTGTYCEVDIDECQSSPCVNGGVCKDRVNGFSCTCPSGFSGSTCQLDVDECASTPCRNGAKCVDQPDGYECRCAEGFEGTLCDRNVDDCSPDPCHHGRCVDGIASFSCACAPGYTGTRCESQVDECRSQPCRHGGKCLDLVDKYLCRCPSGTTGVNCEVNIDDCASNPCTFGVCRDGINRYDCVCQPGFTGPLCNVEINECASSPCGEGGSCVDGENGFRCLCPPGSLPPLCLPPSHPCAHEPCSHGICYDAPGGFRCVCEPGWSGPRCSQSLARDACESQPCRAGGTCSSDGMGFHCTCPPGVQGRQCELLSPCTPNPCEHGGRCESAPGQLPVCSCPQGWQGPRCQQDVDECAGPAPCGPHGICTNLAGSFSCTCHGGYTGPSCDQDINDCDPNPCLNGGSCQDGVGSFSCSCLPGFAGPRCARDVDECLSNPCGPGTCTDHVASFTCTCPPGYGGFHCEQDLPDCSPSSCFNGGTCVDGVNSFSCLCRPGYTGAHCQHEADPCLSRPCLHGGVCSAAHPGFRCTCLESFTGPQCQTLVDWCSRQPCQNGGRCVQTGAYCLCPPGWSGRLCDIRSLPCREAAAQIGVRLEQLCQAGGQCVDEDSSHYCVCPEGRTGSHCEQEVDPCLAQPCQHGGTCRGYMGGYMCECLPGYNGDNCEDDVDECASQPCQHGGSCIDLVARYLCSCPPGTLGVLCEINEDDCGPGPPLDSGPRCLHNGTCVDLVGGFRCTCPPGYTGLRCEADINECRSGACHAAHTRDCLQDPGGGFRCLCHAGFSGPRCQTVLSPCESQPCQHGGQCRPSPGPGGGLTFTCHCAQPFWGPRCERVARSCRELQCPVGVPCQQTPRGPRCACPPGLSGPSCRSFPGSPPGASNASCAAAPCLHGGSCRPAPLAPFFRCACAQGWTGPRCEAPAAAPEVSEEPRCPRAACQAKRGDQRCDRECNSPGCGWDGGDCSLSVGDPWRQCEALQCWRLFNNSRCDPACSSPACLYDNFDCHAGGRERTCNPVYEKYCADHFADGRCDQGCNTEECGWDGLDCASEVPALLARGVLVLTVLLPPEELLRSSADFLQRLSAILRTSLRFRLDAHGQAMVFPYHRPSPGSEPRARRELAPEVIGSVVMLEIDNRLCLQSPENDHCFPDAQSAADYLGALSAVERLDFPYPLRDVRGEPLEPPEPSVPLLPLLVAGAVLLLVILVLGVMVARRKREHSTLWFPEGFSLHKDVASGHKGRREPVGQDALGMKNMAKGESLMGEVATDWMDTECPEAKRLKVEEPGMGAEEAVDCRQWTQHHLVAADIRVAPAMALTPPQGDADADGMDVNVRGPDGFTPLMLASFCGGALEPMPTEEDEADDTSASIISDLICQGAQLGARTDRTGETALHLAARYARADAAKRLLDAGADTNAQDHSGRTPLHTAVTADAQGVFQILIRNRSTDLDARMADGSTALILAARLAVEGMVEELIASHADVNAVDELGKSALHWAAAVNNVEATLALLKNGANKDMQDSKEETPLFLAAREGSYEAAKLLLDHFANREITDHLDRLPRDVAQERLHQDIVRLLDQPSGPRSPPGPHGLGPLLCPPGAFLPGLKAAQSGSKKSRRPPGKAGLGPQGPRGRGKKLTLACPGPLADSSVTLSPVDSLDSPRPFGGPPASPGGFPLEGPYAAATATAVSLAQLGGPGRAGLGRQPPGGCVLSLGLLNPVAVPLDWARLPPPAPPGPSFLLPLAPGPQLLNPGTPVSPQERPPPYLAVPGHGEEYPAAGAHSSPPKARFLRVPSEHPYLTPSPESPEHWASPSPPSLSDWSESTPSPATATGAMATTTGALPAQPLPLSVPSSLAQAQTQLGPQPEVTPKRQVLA
Assay [10] can be described thus: small-molecule microarray binders of probe aEGFR, primary screen, biochemical, biotinylated probe, 635/667 nm fluorescence (AID 1097).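 Note: probe is a biotinylated anti-EGFR antibody binding compounds printed on slides; score combines fluorescence near 667 nm and signal to noise of each spot.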 As to conditions: higher = more signal.
Assay [11] has as its system Plasmodium falciparum Sir2 (PF13_0152, Sir2A). The assay is described as follows: pfSir2 binders on small-molecule microarrays, primary screen, biochemical, small-molecule microarray, 635 nm fluorescence (AID 1098).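 Note: score merges spot fluorescence intensity with its signal-to-noise ratio.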 As to conditions: small-molecule microarray binding, fluorescence 635 nm; higher = more signal.
The nature of assay [12]: small-molecule microarray binders of probe aDKK1, primary screen, biochemical, biotinylated probe, 635/667 nm fluorescence (AID 1099).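 Note: score merges 667nm spot fluorescence with signal to noise across triplicate slides; reference of the scale not given here.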 As to conditions: higher = more signal.
A short description of assay [13]: small-molecule microarray binders of probe aCHRDL2, primary screen, biochemical, biotinylated probe, 635/667 nm fluorescence (AID 1100). As to conditions: higher = more signal.
Assay [14] can be described thus: splicing luciferase reporter signal modulators, primary screen, spliceosome inhibition project, cell-based, HEK293, splice +/- reporter (AID 1101).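 Note: HEK293 cells carrying a splicing-competent luciferase reporter gene; test concentration not given here.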 The note with it: luminescence, 24 h, higher = more signal, called active from +8 up or from −8 down. For orientation: Reporter assays use an easily measured gene product as a stand-in for the process of interest.
Assay [15] deals with Fibroblast growth factor 10 (Homo sapiens) (UniProt O15520). Nature of the assay: FGF10 binders on small-molecule microarrays, primary screen, biochemical, small-molecule microarray, 635 nm fluorescence (AID 1102). As to conditions: FGF10 binding, fluorescence 635 nm, higher = more signal.
Fibroblast growth factor 10 (Homo sapiens), sequence (O15520 whole entry, looked up): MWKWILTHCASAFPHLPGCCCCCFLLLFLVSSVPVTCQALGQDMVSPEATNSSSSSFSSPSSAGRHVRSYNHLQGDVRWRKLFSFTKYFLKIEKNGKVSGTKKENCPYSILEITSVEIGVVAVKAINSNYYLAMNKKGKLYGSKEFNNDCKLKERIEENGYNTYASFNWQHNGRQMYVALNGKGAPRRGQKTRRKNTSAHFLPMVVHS
Assay [16] has as its system glycogen synthase kinase-3 (GSK3A per assay name; protocol says GSK3B). Nature of the assay: GSK3 binders on small-molecule microarrays, primary screen, biochemical, small-molecule microarray, 635 nm fluorescence, GSK3A (AID 1103). Note: the record names both GSK3A and GSK3B. As to conditions: small-molecule microarray binding, fluorescence 635 nm; higher = more signal.
The target of assay [17] is Epidermal growth factor receptor (Homo sapiens) (UniProt P00533). The assay is described as follows: EGFR binders on small-molecule microarrays, primary screen, biochemical, small-molecule microarray, 635 nm fluorescence (AID 1104).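 Note: score merges 667 nm emission intensity with spot signal to noise over triplicate slides.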 As to conditions: EGFR binding, higher = more signal.
Epidermal growth factor receptor (Homo sapiens), sequence (P00533 whole entry, looked up): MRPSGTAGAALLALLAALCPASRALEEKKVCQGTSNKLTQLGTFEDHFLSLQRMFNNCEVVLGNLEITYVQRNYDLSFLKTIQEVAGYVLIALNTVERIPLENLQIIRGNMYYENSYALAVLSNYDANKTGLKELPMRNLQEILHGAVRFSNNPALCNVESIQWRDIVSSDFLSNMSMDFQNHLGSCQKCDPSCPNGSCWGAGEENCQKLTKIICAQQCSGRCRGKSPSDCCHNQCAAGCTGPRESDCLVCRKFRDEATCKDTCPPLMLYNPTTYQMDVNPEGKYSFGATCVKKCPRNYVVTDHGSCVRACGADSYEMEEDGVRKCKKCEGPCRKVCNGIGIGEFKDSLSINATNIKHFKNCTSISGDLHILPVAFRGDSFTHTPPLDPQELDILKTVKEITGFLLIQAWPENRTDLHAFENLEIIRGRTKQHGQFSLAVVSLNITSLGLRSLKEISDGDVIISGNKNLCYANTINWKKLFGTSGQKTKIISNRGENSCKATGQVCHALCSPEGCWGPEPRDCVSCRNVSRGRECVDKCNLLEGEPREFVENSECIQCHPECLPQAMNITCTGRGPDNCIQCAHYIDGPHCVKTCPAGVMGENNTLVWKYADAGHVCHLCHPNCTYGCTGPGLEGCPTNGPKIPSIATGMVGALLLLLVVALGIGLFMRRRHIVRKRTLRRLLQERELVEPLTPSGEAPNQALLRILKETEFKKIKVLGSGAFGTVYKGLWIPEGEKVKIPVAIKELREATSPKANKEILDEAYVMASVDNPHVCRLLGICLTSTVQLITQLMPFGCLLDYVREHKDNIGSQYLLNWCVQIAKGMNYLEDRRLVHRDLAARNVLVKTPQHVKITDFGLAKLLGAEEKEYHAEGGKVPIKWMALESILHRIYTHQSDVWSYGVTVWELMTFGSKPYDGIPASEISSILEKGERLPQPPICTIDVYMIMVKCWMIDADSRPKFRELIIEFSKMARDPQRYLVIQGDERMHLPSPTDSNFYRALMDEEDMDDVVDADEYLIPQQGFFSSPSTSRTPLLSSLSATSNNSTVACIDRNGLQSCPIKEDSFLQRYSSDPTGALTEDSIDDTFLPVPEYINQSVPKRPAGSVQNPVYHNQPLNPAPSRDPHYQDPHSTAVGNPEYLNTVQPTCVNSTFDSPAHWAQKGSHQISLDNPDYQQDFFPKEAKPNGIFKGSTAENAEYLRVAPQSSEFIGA
Assay [18] addresses Follistatin-related protein 3 (Homo sapiens) (UniProt O95633). The assay is described as follows: FSTL3 binders on small-molecule microarrays, primary screen, biochemical, small-molecule microarray, 635 nm fluorescence (AID 1105).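 Note: score merges emission near 667 nm and signal to noise per printed spot across three slides.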 The note with it: FSTL3 binding, higher = more signal.
Assay [19] concerns the target Dickkopf-related protein 1 (Homo sapiens) (UniProt O94907). Nature of the assay: DKK1 binders on small-molecule microarrays, primary screen, biochemical, small-molecule microarray, 635 nm fluorescence scan (AID 1106).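 Note: score merges emission near 667 nm with signal to noise over three replicate slides.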 As to conditions: DKK1 binding, higher = more signal.
Assay [20] relates to Inhibin beta A chain (activin A). Nature of the assay: INHBA (activin A) binders on microarrays, primary screen, biochemical, small-molecule microarray, 635 nm fluorescence scan (AID 1107).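 Note: mouse activin A protein probed at 4.33 µg/mL on printed slides; score merges bound-protein fluorescence near 667 nm with spot signal-to-noise.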 The note with it: small-molecule microarray binding, higher = more signal.

Calls of active or inactive are those of the source.

Follistatin-related protein 3 (Homo sapiens), sequence (O95633 whole entry, looked up): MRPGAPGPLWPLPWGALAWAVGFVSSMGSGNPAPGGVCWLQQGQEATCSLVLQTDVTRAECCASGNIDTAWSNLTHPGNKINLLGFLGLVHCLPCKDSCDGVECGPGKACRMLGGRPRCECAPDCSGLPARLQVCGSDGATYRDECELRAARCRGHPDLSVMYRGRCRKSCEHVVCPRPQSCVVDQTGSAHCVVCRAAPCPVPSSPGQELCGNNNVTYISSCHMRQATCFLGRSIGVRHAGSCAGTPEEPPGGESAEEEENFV
Dickkopf-related protein 1 (Homo sapiens), sequence (O94907 whole entry, looked up): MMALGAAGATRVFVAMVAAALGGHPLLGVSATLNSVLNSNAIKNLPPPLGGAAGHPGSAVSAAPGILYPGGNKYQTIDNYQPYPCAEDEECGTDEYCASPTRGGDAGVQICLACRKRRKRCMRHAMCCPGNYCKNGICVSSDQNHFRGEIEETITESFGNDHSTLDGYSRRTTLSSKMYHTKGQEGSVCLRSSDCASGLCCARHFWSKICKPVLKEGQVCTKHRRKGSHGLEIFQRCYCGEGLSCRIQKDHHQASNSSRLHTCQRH

Turning to `O=C(N1CCCCC1)[C@@]1(CCS(=O)(=O)c2ccccc2)N=C(c2ccc(OCCCO)cc2)O[C@H]1c1ccccc1`, the composite z-score is 1.24 in [1]; 3.63 in [5]; 0.0971 in assay [7]; 0.688 in assay [8]; 1.12 in assay [9]; -0.0828 in assay [10]. The composite z-score in [11] is 0.332; in assay [12], 0.653; in [13], 0.896; in [15], 1.27; in assay [16], 0.811; in [17] it was -0.162. The results for the composite z-score in assay [18], in assay [19] and in assay [20] were 0.598, -0.42 and 0.356, respectively. For the same compound, the z-score in assay [2] was -0.418 (inactive); in [3], -0.938 (inactive); in assay [4], 30.4 (active); in assay [6], 0.943 (inactive); in [14], -0.372 (inactive).

As to `Cc1ccc(S[C@]2(C(=O)NCCCN(C)C)CC(=O)N(C3CCCCC3)[C@@H]2c2ccc(CO)cc2I)cc1`, the composite z-score in [1] is -0.167; in [5], 1.81; in assay [7] it was 0.213; in assay [8] it was -0.553; in [9] it was -0.742; in assay [10] it was -0.257. The composite z-score in assay [11] was -0.939; in [12] it was 0.956; in assay [13], 1.14; in assay [15], -0.582; in assay [16], 0.219; in assay [17] it was -1. Moreover, the values for the composite z-score in assay [18], in assay [19] and in [20] were -0.593, -0.256 and 1.14, respectively. Moreover, the z-score in assay [2] is 0.782 (inactive); in assay [3] it was -8.01 (active); in assay [4], -0.417 (inactive); in [6], -0.455 (inactive); in assay [14], -1.31 (inactive).

Regarding `CC(C)(C)OC(=O)CC[C@@]1(C(=O)NCc2ccccc2)N=C(c2ccc(OCCCO)cc2)O[C@@H]1c1ccccc1`, the composite z-score in assay [1] was 1.55; in assay [5], 3.54; in assay [7], 0.0717; in [8], -0.0633; in [9], 1.1; in [10], 0.045. Moreover, the composite z-score in assay [11] was 1.64; in assay [12] it was 1.29; in assay [13], 1.31; in assay [15], 0.556; in [16], 1.26; in [17], -0.152. Further, the composite z-score in assay [18] came to 0.545; in assay [19], 0.144; in assay [20] it was 0.119. In addition, the z-score in assay [2] is -5.26 (inactive); in assay [3] it was -1.2 (inactive); in assay [4], 0.264 (inactive); in assay [6], 1.46 (inactive); in [14] it was -0.791 (inactive).

For the compound `C=CCC(OC(C)=O)[C@@H]1[C@@H](N(Cc2ccc(-c3ccccc3)cc2)C(=O)c2ccc(C)cc2)c2cc(OCCCO)ccc2N1C(=O)c1ccc(-c2ccccc2)cc1` (stereo not given in full), the composite z-score in assay [1] was -0.173; in [5], 0.554; in [7], 0.0026; in assay [8], -0.404; in assay [9], -0.532; in [10] it was 0.039. For the same compound, the composite z-score in assay [11] is -0.151; in assay [12], 0.434; in assay [13], 0.536; in assay [15], 0.104; in [16], -0.176; in assay [17] it was -0.0222. For the same compound, the results for the composite z-score in assay [18], in [19] and in assay [20] were -0.023, -0.0546 and 1.42, respectively. The z-score in assay [2] was -3.23 (inactive); in assay [3], -1.88 (inactive); in assay [4], -1.75 (inactive); in assay [6], 0.65 (inactive); in [14], -2.28 (inactive).

Regarding `O=C1O[C@H](c2ccccc2)[C@H](c2ccccc2)N2[C@H]1[C@@H](C(=O)NC[C@H](O)c1ccccc1)[C@]1(C(=O)Nc3ccc(C#CC4=CCCCC4)cc31)[C@H]2c1ccc(OCCO)cc1`, the composite z-score is 1.55 in assay [1]; 1.85 in assay [5]; -0.104 in assay [7]; 0.691 in [8]; 1.11 in assay [9]; -0.0494 in assay [10]. In addition, the composite z-score in assay [11] is 1.06; in assay [12], 0.607; in assay [13], 0.469; in assay [15] it was 0.313; in [16], 1.27; in assay [17], 0.386. Moreover, the values for the composite z-score in assay [18], in assay [19] and in assay [20] were 0.968, 0.703 and 1.05, respectively. Also, the z-score in [2] was 2.99 (inactive); in [3], 1.64 (inactive); in [4] it was 4.01 (inactive); in assay [6], -0.422 (inactive); in assay [14], -1.33 (inactive).

With `C[C@H]1COC(=O)[C@@H]2CCCN2C(=O)[C@@H](C)COC(=O)[C@@H]2CCCN2C1=O`, the composite z-score in assay [1] is -0.8; in assay [5], -0.863; in assay [7], -0.175; in [8], 0.381; in assay [9], -0.493; in assay [10] it was -0.071. Further, the composite z-score is -0.0175 in assay [11]; -0.37 in [12]; -0.675 in assay [13]; 0.419 in assay [15]; -0.295 in [16]; 0.514 in assay [17]. Also, the composite z-score in [18] was -0.0914; in assay [19] it was 0.563; in [20], -0.0885. In addition, the z-score in assay [2] was -0.173 (inactive); in [3] it was -0.649 (inactive); in assay [4], -1.65 (inactive); in [6], 0.493 (inactive); in [14] it was -0.0582 (inactive).

These data come from PubChem BioAssay.
